# Measurements as given in PubChem BioAssay (Tox21).
# Records with an inconclusive call do not appear. A number with no mark means an inactive call. Calls of active or inactive are those of the source. Calls come from the whole dose curve; as a rule, active = well fitted activation curve with a large enough effect in the repeat runs; inconclusive = weak or mixed curves; inactive = flat fitted curve, though single readings scatter.
# Experiment: A CellTox Green Cytotoxicity Assay to monitor cytotoxicity in HepG2 cells - 8 hour (AID 1224890); note: nearly all actives have a fitted effect of over 45% in size
# Details: CellTox Green fluorescence; series mostly up to 76.8 µM; cytotoxicity increase: at the top concentration
# From the text: National Center for Advancing Translational Sciences [NCATS]
# NIH Chemical Genomics Center [NCGC]
# U.S. Environmental Protection Agency [EPA]
# National Institutes of Environmental Health Sciences [NIEHS]
# National Toxicology Program [NTP]
# Cell-based models are critical for drug discovery. Determining the natural cytotoxic effects resulting from test compounds is an essential research activity. A CellTox Green Cytotoxicity Assay to monitor cytotoxicity in real time of continues cell culture during 40 hours of the compound treatment was used to screen Tox21 10K library compounds in HepG2 cells. CellTox Green Cytotoxicity Assay is a nonlytic, homogeneous, biofluorescent method to measure cytotoxicity in cell culture after experimental manipulation. The assay system uses a proprietary asymmetric cyanine dye that is excluded from viable cells but preferentially stains the dead cell's DNA. […] Viable cells produce no appreciable increases in fluorescence. Therefore, the fluorescence signal produced by the binding interaction with dead cell DNA is proportional to cytotoxicity.
# The mixture of HepG2 cell suspension and reagents were dispensed at 600cells/6 ul/well in 1536-well tissue culture treated black solid bottom plates using a Multidrop dispenser. After the assay plates were incubated at a 37 C/5% CO2 incubator for 5 hours, 23 nL of compounds dissolved in DMSO, positive and negative controls was transferred to the assay plate by a pintool work station. The plates were incubated at 37 C for 40 hours. The fluorescence intensity were measured at 0h, 8h, 16h, 24h, 32h and 40h time points using ViewLux plate reader during compound treatment.
# % is set by controls: 0 for no effect and ±100 for the full control effect; potency is the fitted concentration of half-maximal effect.
Structure (SMILES),cytotoxicity increase [%],Potency
CN(C)[C@@H]1C(=O)C(C(N)=O)=C(O)[C@@]2(O)C(=O)C3=C(O)c4c(O)ccc(Cl)c4[C@@](C)(O)[C@H]3C[C@@H]12,-10.3,
CN(CCCC(O)c1cccnc1)N=O (stereo not given),-18.5,
Clc1ccc(-c2ccc(Cl)c(Cl)c2Cl)c(Cl)c1Cl,-7.49,
Clc1ccc(C(c2ccc(Cl)cc2)C(Cl)(Cl)Cl)cc1,,inactive
O=C(CBr)c1ccc(O)cc1,-0.694,
CS(=O)(=O)c1ccc(C(=O)C2C(=O)CCCC2=O)c([N+](=O)[O-])c1,,39.6 µM (active)
CC(C)CC(C)Nc1ccc(Nc2ccccc2)cc1 (stereo not given),-10.6,
ClC1=C(Cl)[C@]2(Cl)[C@@H]3[C@@H](Cl)[C@@H](Cl)C[C@@H]3[C@@]1(Cl)C2(Cl)Cl,-7.67,
FC(Cl)(Cl)Cl,13.6,
c1ccc(OCC2CO2)cc1 (stereo not given),-7.73,
O=C(O)C1C2CCC(O2)C1C(=O)O (stereo not given),,inactive
NNC(=O)c1ccccc1,-7.56,
CCOP(=S)(OCC)SCS(=O)(=O)CC,-2.37,
Nc1ccccc1C(=O)OC/C=C/c1ccccc1,-4.5,
O=[N+]([O-])O.O=[N+]([O-])O.[Cd],1.38,
ClCc1ccccc1CCl,2.68,
COP(=O)(CCC(=O)NCO)OC,-2.86,
C=CC(=O)OCCCCOC(=O)C=C,-5.44,
CN(C)CCc1c[nH]c2cccc(O)c12,-18.6,
C[C@@H]1CC[C@@]2(OC1)O[C@H]1[C@@H](O)[C@H]3[C@@H]4CC[C@H]5C[C@@H](O[C@@H]6O[C@H](CO)[C@H](O[C@@H]7O[C@H](CO)[C@@H](O)[C@H](O[C@@H]8OC[C@@H](O)[C@H](O)[C@H]8O)[C@H]7O[C@@H]7O[C@H](CO)[C@@H](O)[C@H](O[C@@H]8O[C@H](CO)[C@@H](O)[C@H](O)[C@H]8O)[C@H]7O)[C@H](O)[C@H]6O)[C@H](O)C[C@]5(C)[C@H]4CC[C@]3(C)[C@H]1[C@@H]2C,,13.1 µM (active)

Structure (SMILES),cytotoxicity increase [%],Potency
Cc1cc(C)c(C2=C(OC(=O)CC(C)(C)C)C3(CCCC3)OC2=O)c(C)c1,-11,
O=[N+]([O-])c1cc(C(F)(F)F)c(Cl)c([N+](=O)[O-])c1Cl,,54.9 µM (active)
CC(C)(C)c1ccc(CSc2cnn(C(C)(C)C)c(=O)c2Cl)cc1,-2.65,
c1ccc2c(c1)[nH]c1cnccc12,0.247,
CCS(=O)(=O)c1cccnc1S(=O)(=O)NC(=O)Nc1nc(OC)cc(OC)n1,5.8,
BrC(Br)Br,-0.17,
CCOCn1c(-c2ccc(Cl)cc2)c(C#N)c(Br)c1C(F)(F)F,5.97,
Fc1ccc(Oc2ccnc3cc(Cl)cc(Cl)c23)cc1,15.8,
N#Cc1c(-c2ccc(Cl)cc2)[nH]c(C(F)(F)F)c1Br,-10.5,
CC(C)[C@H](C(=O)OC(C#N)c1cccc(Oc2ccccc2)c1)c1ccc(OC(F)F)cc1 (stereo not given in full),-11.3,
CC(C)Oc1cccc(NC(=O)c2ccccc2C(F)(F)F)c1,,49 µM (active)
COP(N)(=S)OC,2.97,
Oc1ccccc1Br,-0.204,
COCC(=O)N(c1c(C)cccc1C)[C@H](C)C(=O)OC,-4.61,
CCOP(=S)(OCC)SCCS(=O)(=O)CC,10.7,
CCC(C)c1cc([N+](=O)[O-])cc([N+](=O)[O-])c1OC(=O)C=C(C)C (stereo not given),-7.08,
CC(C)C(=O)Cl,-7.89,
CC(=O)c1cc(C(C)(C)C)cc2c1CCC2(C)C,19.1,
ClC1=C(Cl)[C@]2(Cl)[C@@H]3[C@@H](Cl)[C@H](Cl)C[C@@H]3[C@@]1(Cl)C2(Cl)Cl,-5.12,
CCOCCOC(C)=O,-2.65,
